# Source: PubChem BioAssay AID449762 (Southern Research Specialized Biocontainment Screening …, 2010)
# Where “and” joins values, the source holds several entries; their conditions need not be identical. Identical values can stand only once. In all, about 330,000 compounds went through this assay and about 1,900 (0.58%) were called active. About 4% were inconclusive and are not listed. Not all results are given here. Potency and affinity values are given separately. A number with no mark means an inactive call. Rule as the data show it: inconclusive = inhibition above about 70% without an active follow-up result; inactive = below that.
# Test: M. tuberculosis growth inhibition, HTS (AID 449762);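 also: bacterial growth assessed after seven days of incubation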
# Details: M. tuberculosis H37Rv growth inhibition, 7H9 media; at 25 µM; stronger effect = higher value
row,SMILES,inhibition
1,COc1ccc(N2CCN(C(=O)CCS(=O)(=O)c3ccc4c(c3)NC(=O)C(C)S4)CC2)cc1 (configuration not stated),6.18%
2,Cc1ccc(C(=O)Oc2ccc(Br)cc2C(=S)N2CCOCC2)cc1,11.3%
3,O=Cc1c(NCc2ccc(Cl)cc2)c2ccccc2[nH]c1=O,2.94%
4,CCCN(CC(=O)Nc1ccccc1OC)C(=O)CCC(=O)c1ccc(OCC)cc1,3.5%
5,CSc1ccc(CNC(=O)C2Cc3cc(S(=O)(=O)N4CCCC4)ccc3N2C(C)=O)cc1 (configuration not stated),2.84%
6,CCc1ccc(CNC(=O)C2Cc3cc(S(=O)(=O)N4CCCC4)ccc3N2C(C)=O)cc1 (configuration not stated),-2.81%
7,C=CCN(CC=C)C(=O)C[n+]1ccc(C(N)=O)cc1,6.91%
8,COCCN1C(=O)C(=O)/C(=C(/O)c2ccc(S(=O)(=O)N3CCCCC3)cc2)C1c1ccc(O)c(OC)c1 (configuration not stated),-2.3%
9,CN(c1ccccc1)S(=O)(=O)c1cccc(NC(=O)CSc2nnc(N)s2)c1,3.34%
10,O=C1Nc2ccc(Br)cc2/C1=C/c1ccc(C(=O)O)cc1,0.13%
11,O=C(CC1(O)C(=O)Nc2ccc(Br)cc21)c1ccc2c(c1)OCO2 (configuration not stated),-6.14%
12,CC(C)C(=O)Nc1c2c(nn1-c1ccc([N+](=O)[O-])cc1)CS(=O)(=O)C2,3.07%
13,Cc1ccc(F)cc1NC(=O)c1c(-c2ccccc2)noc1C,-8.46%
14,CCOc1ccc(C(=O)Nc2ccc3nc(N4CCN(CC)CC4)cc(C)c3c2)cc1,43.7%
15,CCOc1[nH]n(-c2ccccc2)c(=O)c1C=Nc1ccccc1,19%
16,CCOc1[nH]n(-c2ccccc2)c(=O)c1C=Nc1ccc(C)cc1,9.52%
17,Cc1ccccc1-n1c(-c2ccc([N+](=O)[O-])cc2)nc2ccccc2c1=O,2.55%
18,COc1ccc(NC(C)=O)c(C)c1,-2.52%
19,c1ccc(-c2nc(-c3ccncc3)n[nH]2)nc1,-0.34%
20,c1ccc(-c2n[nH]c(-c3ccccn3)n2)nc1,-3.4% and -2.35%
21,O=C(NCc1ccccc1F)c1cc(=O)[nH]c2ccccc12,1.18%
22,Cc1ccc2nsnc2c1S(=O)(=O)N1CCOCC1,-4.54%
23,COc1ccc(CCNC(=O)c2ccc(CNS(=O)(=O)c3cc(C)ccc3C)cc2)cc1OC,-3.98%

row,SMILES,inhibition
1,Cc1c(NS(=O)(=O)c2ccc(Br)cc2)c(=O)n(-c2ccccc2)n1C,0.05%
2,O=S(=O)(Nc1ccccn1)c1ccc(Br)cc1,10.2%
3,O=C(c1cc(F)ccc1F)C1CCCN(CCCc2ccccc2)C1 (configuration not stated),10.3%
4,CC(CCc1ccccc1)NC(=O)COC(=O)C1CCC(C(C)(C)C)CC1 (configuration not stated),6.62%
5,CN1CCc2c(OCC(=O)N3CCC(Cc4ccccc4)CC3)cccc2C1=O,5.02%
6,Cc1cc(NC(=O)c2cccs2)n(-c2nc3ccccc3[nH]2)n1,57.9%
7,Cc1cc(NC(=O)c2ccc(C)s2)n(-c2nc3ccccc3[nH]2)n1,56.9%
8,CCn1nnnc1SCC(=O)N1CCCCC1,0.5%
9,O=C1N/C(=N/N=C/c2ccc(O)cc2)SC1Cc1ccccc1 (configuration not stated),-5.03%
10,O=C1NC(=Nc2ccccc2)SC1Cc1ccccc1 (configuration not stated),-10.5%
11,CCC(Sc1nc2ccc(N)cc2s1)C(=O)Nc1nccs1 (configuration not stated),61%
12,C[n+]1cnn2c1SCC1(COC1)C2,3.72%
13,O=C(CNC(=O)c1ccc(F)cc1)c1ccc(Cl)cc1,6.46%
14,O=C(CNC(=O)c1ccc(Cl)cc1)c1ccccc1,-1.27%
15,C=C(C)Cn1c(C)cc(C)c(S(=O)(=O)c2cccc(C)c2)c1=O,-7.99%
16,CCOc1cc(CNc2ccc(Br)cc2)cc(Br)c1OCC(=O)NC(C)(C)C,-3.44%
17,CC(=O)c1ccc(N2CCN(C(=O)c3cc4c(C)nc5ccccc5c4o3)CC2)cc1,4.42%
18,Cc1nc2ccccc2c2oc(C(=O)N3CCN(c4ccc([N+](=O)[O-])cc4)CC3)cc12,26.2%
19,O=C(CCS(=O)(=O)c1ccc(Cl)cc1)N1CCN(c2ccccc2F)CC1,-3.9%
20,COc1ccc(OC)c(CN2CCN(C(=O)CNC(=O)c3cc(C)cc(C)c3)CC2)c1,1.7%
21,COc1ccc(OC)c(CN2CCN(C(=O)CCNC(=O)c3ccc(Br)cc3)CC2)c1,-2.93%
22,CCc1cc(C(=O)NN2C(=O)NC3(CCCCC3)C2=O)sc1C,-5.54%
23,Cc1ccc(NC(=O)c2sc(Cl)nc2-c2ccccc2)cc1,1.87%

row,SMILES,inhibition
1,O=C(NC1CCCCCC1)c1cc(S(=O)(=O)N2CCOCC2)ccc1N1CCCCC1,-7.36%
2,CCCCCCCNC(=O)C1(CC2CC(c3cccc(Br)c3)=NO2)CCN(C(=O)Cc2ccc(F)cc2)CC1 (configuration not stated),1.04%
3,CCCCCCCNC(=O)C1(CC2CC(c3ccccc3)=NO2)CCNCC1 (configuration not stated),-6.2%
4,Cc1ccc(-n2c(SCC(=O)NCCN3C(=O)CSC3=O)nnc2-c2ccccc2)cc1,-2.1%
5,O=C(Nc1ccc(-c2csc(Nc3ccccc3)n2)cc1)c1cccc(C(F)(F)F)c1,1.22%
6,O=C(Nc1ccc(-c2csc(Nc3cccc(C(F)(F)F)c3)n2)cc1)c1ccccc1,50.9%
7,Cc1ccc(C(=O)N/N=C2\CCCc3ccccc32)c(C)c1,-7.5%
8,O=C(N/N=C1\CCCc2ccccc21)c1ccccc1Cl,5.05%
9,CCOc1ccc(CN(C)C(=O)c2cccnc2OCC)cc1OC,-1.02%
10,CCOc1ccc(C(C)NC(=O)Nc2ccc(F)cc2F)cc1 (configuration not stated),6.1%
11,Cn1c(/C=N/c2nc3ccccc3[nH]2)nc2ccccc21,43.9%
12,C(=N\Nc1nc2ccccc2[nH]1)/c1ccccc1,33.3%
13,CCOc1ccc(OCCNC(=O)C(NC(=O)c2c(F)cccc2F)C(C)C)cc1 (configuration not stated),-12.3%
14,COc1ccc(Nc2nnc(SC(C)C(=O)NC3CC3)s2)cc1 (configuration not stated),-1.49%
15,Cc1c(NC(=S)N/N=C/c2cccc(O)c2)c(=O)n(-c2ccccc2)n1C,-10.1%
16,N=c1c2c(-c3ccccc3)c(-c3ccccc3)n(Cc3ccco3)c2ncn1CCCO,16.4%
17,N=c1c2c(-c3ccccc3)c(-c3ccccc3)n(Cc3ccco3)c2ncn1CCO,52.9%
18,O=C(Oc1ccccc1C(=S)N1CCOCC1)c1ccc([N+](=O)[O-])cc1[N+](=O)[O-],38.5%
19,O=C(C1=C(O)C(=O)N(CCOCCO)C1c1cccc([N+](=O)[O-])c1)c1cccs1 (configuration not stated),-3.54%
20,Cc1ccc(-c2cc(C(=O)N3CC(C)OC(C)C3)c3ccccc3n2)o1 (configuration not stated),-3.5%
21,COc1ccc2nc(NC(=O)C3CSC4(C)CCC(=O)N34)sc2c1 (configuration not stated),8.66%
22,COc1ccc(C(CNC(=O)c2cccc(NS(=O)(=O)c3ccccc3)c2)N(C)C)cc1 (configuration not stated),-11.7%
23,CCCCCCOC(=O)C(C#N)c1nc2ccccc2nc1N1CCCCC1 (configuration not stated),6.23%

row,SMILES,inhibition
1,CCCCCCOC(=O)C(C#N)c1nc2ccccc2nc1N1CCOCC1 (configuration not stated),5.48%
2,CCOC(=O)CC(=O)CSc1nccc(-c2cccnc2)n1,2.54%
3,COc1cc(OC)cc(C(=O)NCc2ccc3c(c2)cc(C)n3C)c1,55.2%
4,O=S(=O)(NC1CCCCC1N1CCN(c2ccc(F)cc2)CC1)c1ccccc1 (configuration not stated),11.3%
5,COc1ccc(-c2ccc(N(C)C)cc2)cc1[C@H]1[C@@H]2C=CCC[C@@]2(C)C(=O)N1Cc1ccccc1,-2.81%
6,COc1ccc(-c2ccc(C)cc2)cc1[C@H]1[C@@H]2C=CCC[C@@]2(C)C(=O)N1Cc1ccccc1,2.77%
7,CC(Sc1ccc(S(=O)(=O)N2CCOCC2)cc1[N+](=O)[O-])C(=O)O (configuration not stated),1.21%
8,O=C(/C=C/c1ccccc1)N1CCC(N2CCC(C(=O)N3CCOCC3)CC2)CC1,-6.29%
9,CCSc1cc(N2CCOCC2)nc(-c2ccccc2)n1,8.27%
10,O=[N+]([O-])c1ccccc1/C=N/Nc1nc(N2CCCC2)nc(N2CCCC2)n1,2.55%
11,Cc1cc(C)n(-c2ccccc2[N+](=O)[O-])n1,-3.52%
12,O=C(/C(=C\c1ccccc1)c1nc2ccccc2[nH]1)c1ccc(Cl)cc1,12.1%
13,O=C(/C(=C/c1ccc(Cl)cc1)c1nc2ccccc2[nH]1)c1ccccc1,0.75%
14,Nc1nsnc1C(=O)NCCO,-5.83%
15,O=C1CS/C(=N/N=C/c2c[nH]c3ccccc23)N1,2.46%
16,O=C(CSc1n[nH]c(-c2ccccc2)n1)N1CCOCC1,-3.77%
17,O=C(CN1CCCC1)NN=C(c1ccccc1)c1ccccc1,-2.73%
18,CCN(CC)CC(=O)NN=C(c1ccccc1)c1ccccc1,-1.34%
19,NC(=S)N=Nc1c(O)[nH]c2c(Br)cc(Br)cc12,-0.35%
20,COc1ccc(C(=O)NCC(=O)NCC(=O)OCC(=O)c2ccc(Br)cc2)cc1,7.79%
21,Cc1csc(NC(=O)CSCC(=O)O)c1-c1nc2ccccc2s1,-1.68%
22,Cc1csc(NC(=O)COCC(=O)O)c1-c1nc2ccccc2s1,-5.81%
23,Cc1cc(C(=O)OCC(=O)Nc2ccc(F)cc2F)c(C)o1,4.91%
